ELG1 repair inh: qHTS screen for small molecules that inhibit ELG1-dependent DNA repair in human embryonic kidney (HEK293T) cells expressing luciferase-tagged ELG1 | HEK293T ELG1-luciferase reporter, luminescence, 16 h; DNA damage induced by 5-fluorouridine | Potency, µM (series often up to 46.1 µM), for inactives: at the top dose activity change, negative = inhibition, actives largely listed as inhibitors | 330,000 tested, 2.3% active; also: potency is read from the fitted curve at half-maximal effect; nearly all actives have a fitted effect of over 55% in size
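Overnight (16 hr) co-exposure of 2,000 cells/well to 5-fluorouridine and compound at 37 °C preceded detection. Luciferase was quantified via ONE-Glo luminescence; loss of signal denotes inhibition.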
HT1080 IDH1KD tx: qHTS for induction of synthetic lethality in tumor cells producing 2HG: qHTS for the HT-1080-IDH1KD cell line; 360,000 tested, 2% active; HT-1080 IDH1 knockdown viability, ATP luminescence, 48 h; Potency, µM (highest dose often 46.1 µM), for inactives: at the top dose activity, negative = toxicity, usual class: cytotoxic;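 also: potency is read from the fitted curve at half-maximal effect; 0% = DMSO wells and -100% = cell-free medium wells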
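IDH1KD HT-1080 cells, 750/well, RPMI + 5% FBS; compound pinned after 2 h settling; 48 h, 37 °C; CellTiter-Glo luminescence; % activity normalised to DMSO and no-cell wells; curves fitted, classed by r2 and efficacy.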
HT1080NT lethal: qHTS for induction of synthetic lethality in tumor cells producing 2HG: qHTS for the HT-1080-NT fibrosarcoma cell line | HT-1080-NT fibrosarcoma viability, CellTiter-Glo ATP luminescence, 48 h | Potency, µM (titrated, usually from 46.1 µM), inactives show at the top dose activity, negative = less viability, actives largely listed as cytotoxic | 360,000 tested, 1.6% active;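 also: NT is the 2HG producing partner of a matched IDH1 knockdown line; potency is read from the fitted curve at half-maximal effect; 0% = DMSO-treated cells and -100% = media-only wells without cells; nearly all actives have a fitted effect of over 55% in size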
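Read-out is CellTiter-Glo luminescence after 10 minutes at room temperature, following 48 hours' compound treatment of HT-1080-NT cells (750 cells/well, RPMI, 5% FBS, 37 degrees C).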
TDP1 cell noCPT: qHTS for Inhibitors of human tyrosyl-DNA phosphodiesterase 1 (TDP1): qHTS in cells in absence of CPT. DT40 Tdp1-/- hTDP1 cells, no CPT, ATP luminescence, 48 h. Potency, µM (series often up to 46.2 µM), for inactives: at the top dose activity change, negative = growth inhibition, actives largely listed as inhibitors. 420,000 tested, 15% active; also: potency is read from the fitted curve at half-maximal effect; nearly all actives have a fitted effect of over 55% in size
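Readout: luminescence from CellTiter-Glo after 30 min in the dark at RT. Cells: DT40 Tdp1-/- with stable hTDP1, 400/well. Exposure: compounds alone, ≥48 hr, 37 °C.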
DT40 TDP1 CPT: qHTS for Inhibitors of human tyrosyl-DNA phosphodiesterase 1 (TDP1): qHTS in cells in presence of CPT; 420,000 tested, 12% active; Potency, µM (top dose mostly 46.2 µM), without a hit: top-dose activity change, negative = growth inhibition, actives largely listed as inhibitors; chicken DT40 Tdp1-/-;hTDP1 cells + 20 nM CPT, ATP luminescence, 48 h; also: potency is read from the fitted curve at half-maximal effect; nearly all actives have a fitted effect of over 55% in size
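Chicken DT40 Tdp1-/- cells complemented with human TDP1, 400 cells/well, exposed to compounds plus 20 nM camptothecin for at least 48 h at 37 C; viability read as ATP content by CellTiter-Glo luminescence.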
IL-1B inflam inh: qHTS for Inhibitors of Inflammasome Signaling: IL-1-beta AlphaLISA Primary Screen; THP-1 LPS/ATP IL-1B secretion, AlphaLISA, 16 h; active compounds read low; activity change, % at 57.5 µM; 360,000 tested, 4.7% active; AID 743279, 2014; in the data active = activity change below about -50%; inconclusive = mostly about -30% to -49%
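THP-1 cells pretreated 1 hr with compounds (up to 57.5 uM final), then stimulated with LPS (250 ng/mL final) plus ATP (1.25 mM final); secreted IL-1B measured by AlphaLISA after 16 hr, decreased signal indicating inhibition.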
The depositor's hits bear a star; ? = inconclusive; · = no result given. Only some compounds are listed: those with a hit (about 19% of all), similar ones and a draw of the others. Unless noted, calls follow the shape of the dose curve; as a rule, active = well fitted curve in the direction sought with a large enough effect; inconclusive = small, poorly fitted or top-dose-only effect, or another doubt; inactive = no such curve, though single readings can be large; an effect the other way counts as inactive or inconclusive. Unless noted, % is scaled to controls: 0 for no effect and ±100 for the full control effect.

SMILES	ELG1 repair inh	HT1080 IDH1KD tx	HT1080NT lethal	TDP1 cell noCPT	DT40 TDP1 CPT	IL-1B inflam inh
COC(=O)[C@@]1(Cc2ccccc2)[C@H]2C(=O)N(C)C(=O)[C@H]2[C@H]2CN=C(SCc3ccc(C)cc3)N21	-4%	6%	2%	16µM*	18µM*	-8
COc1cc(C=C2CCCC(=Cc3ccc(OCC4CO4)c(OC)c3)C2=O)ccc1OCC1CO1 (stereo unspecified)	·	?	16µM*	3.7µM*	5.8µM*	-105*
N=c1c2c(ncn1CCN1CCOCC1)Oc1cc(O)ccc1C2c1ccccc1 (stereo unspecified)	-29%	-15%	?	?	1%	-75*
CN1CCc2nc3sc(C(=O)NCc4ccccc4)c(N)c3cc2C1	-5%	?	-4%	-27%	?	-8
CC1(C)C(=O)CC[C@@]2(C)[C@H]1CC[C@@]1(C)CC3=C(CC[C@@H]12)[C@@]1(C)CCC(=O)C(C)(C)[C@@H]1CC3	2%	·	·	·	·	·
CCC(=O)N1c2ccc(S(=O)(=O)NC3CCCCC3)cc2CC1C (stereo unspecified)	17%	-7%	-5%	?	21µM*	28
Cc1ccc(C)c(NC(=O)/C(C#N)=C/c2ccc[nH]2)c1	2%	-16%	-16%	-22%	18µM*	-1
CCC(CC)C(=O)NCc1nc2cccnc2n1Cc1ccc(F)cc1	·	·	·	-23%	-12%	·
Cc1nnc(N/N=C\c2ccc(-c3ccccc3[N+](=O)[O-])o2)n1N	?	-11%	0%	?	?	103
Cc1cccc(C)c1NC(=O)C(c1ccnc2ccccc12)N1CCN(C)CC1 (stereo unspecified)	·	-1%	2%	18µM*	?	31
Cc1ccc(/C=C2\SC(=O)N(CCC(=O)N3CCN(C)CC3)C2=O)cc1	?	-10%	-13%	23µM*	18µM*	-14
CC(=O)NNC(=O)c1[nH]c2ccc(Cl)cc2c1-c1ccccc1	1%	?	-28%	?	-27%	7
COC(=O)C(C(=O)OC)C(CC(=O)c1ccc(Br)cc1)c1ccccc1 (stereo unspecified)	·	-13%	0%	-22%	-3%	-2
COC(=O)[C@]1(Cc2ccccc2)N[C@H](CN(C)C(=O)C2CCCCC2)[C@@H]2C(=O)N(Cc3ccccc3)C(=O)[C@@H]21	?	1%	1%	16µM*	21µM*	-6
COC(=O)c1[nH]c2ccc(C)cc2c1NC(=O)CN1CCN(Cc2ccccc2)CC1	8.2µM*	-8%	-9%	26µM*	18µM*	-1
CN(C(=O)CSc1nc2ccc(NC(=O)c3cccc(F)c3)cc2s1)c1ccccc1	·	·	·	6.5µM*	8.2µM*	·
CCc1ccc(C(=O)c2cn(CC(=O)Nc3ccc4c(c3)OCO4)c3cc(OC)c(OC)cc3c2=O)cc1	·	·	·	-7%	0%	·
CCOC(=O)c1c(NC(=O)c2ccc(OC)cc2)sc2c1CCCCC2	·	·	·	-28%	-18%	·
COc1ccc(C(=O)Nc2ccccc2C(=O)N/N=C/c2ccccn2)cc1OC	?	?	?	6.5µM*	4.6µM*	·
CC(=O)C[C@H](O)CC(=O)[C@H]1OC(=O)CCCCCCCCc2ccccc21	22%	0%	0%	?	?	12
CC(C)[C@H]1COCCS(=O)(=O)N1Cc1ccccc1-c1cccc2c1oc1ccccc12	-9%	-2%	-1%	18µM*	?	22
CCCc1nc(SCC(=O)Nc2nnc(SCC)s2)c2c(=O)n(C)c(=O)n(C)c2n1	14%	9%	10%	2.9µM*	4.1µM*	27
O=S(=O)(Nc1ccc2c(c1)nc1n2CCN(Cc2ccccc2)C1)c1ccccc1	-17%	-23%	-10%	23µM*	23µM*	-1
O=C(NCC1CC1)c1cc2c(c(-c3cccc(-c4ccccc4F)c3)n1)[C@H](CCO)N(C(=O)CC1CC1)C2	·	?	23µM*	18µM*	?	0
C=Cc1ccc(Cn2nc(-c3ccc(C)c(S(=O)(=O)N(CC)CC)c3)ccc2=O)cc1	·	·	·	?	16µM*	·
SMILES	ELG1 repair inh	HT1080 IDH1KD tx	HT1080NT lethal	TDP1 cell noCPT	DT40 TDP1 CPT	IL-1B inflam inh
Cc1cccc(-c2noc(CSc3nc(-c4ccc(F)cc4)cc(=O)[nH]3)n2)c1	·	·	·	-18%	-8%	·
O=C(C(=NNc1ccccc1)C(=S)Nc1ccccc1)c1ccccc1	·	24%	?	?	29µM*	-19
COc1cc(C(=O)OC(C)C(=O)NC2CCCCC2C)c([N+](=O)[O-])cc1OC (stereo unspecified)	7%	-1%	-2%	?	?	-7
Cc1sc2ncnc(N=Nc3c(O)[nH]c4ccccc34)c2c1C	-27%	2%	8%	23µM*	-8%	32
O=C(NCc1ccco1)c1cccc2c1C(=O)c1ccc(N3CCC(Cc4ccccc4)CC3)cc1S2(=O)=O	?	-2%	0%	13µM*	13µM*	33
COc1ccc(Nc2c3c(nc4ccc(C)cc24)CCC3)cc1	-4%	-29%	-25%	?	?	-13
COc1ccc2cc(/C=N/NC(=O)c3ccc(CN(c4cccc(Cl)c4Cl)S(C)(=O)=O)cc3)c(Cl)nc2c1	-16%	?	?	15µM*	18µM*	14
COc1ccc(NC(=O)Cn2c3ncccc3c(=O)n2-c2ccc(C)c(C)c2)c(OC)c1	·	·	·	-24%	-13%	·
CC(C)N(C(=O)c1cc2c(Cl)nc3ccccc3c2s1)C1CCCCC1	·	·	·	-17%	11%	·
C[C@H](NC(=O)[C@@H]1CCCN1C(=O)OC(C)(C)C)c1ccccc1	·	2%	14%	6%	12%	16
CCc1ccc(NCc2cc3cc4c(cc3n(CC(=O)Nc3ccc(OC)cc3)c2=O)OCO4)cc1	·	·	·	4.6µM*	?	·
CCOC(=O)N1CCN(CC(=O)Nc2c(C(=O)OC)[nH]c3cc(C)ccc23)CC1	-19%	2%	-2%	?	?	33
CN(C)c1ccc(Nc2nc(N)c3ccccc3n2)cc1	?	?	?	13µM*	26µM*	-96*
Cc1ccc2oc(=O)c3cnn(CC(=O)N4CCN(c5cc(Cl)ccc5C)CC4)c3c2c1	·	·	·	16µM*	?	·
Cc1ccc(C(=O)NC2CCC(C)CC2)s1 (stereo unspecified)	?	22%	16%	-19%	-13%	-10
